Data as given in ChEMBL document CHEMBL4513216, “Probing the Open Global Health Chemical Diversity Library for Multistage-Active Starting Points for Next-Generation Antimalarials” (ACS Infect Dis, 2020).
Screen size: about 69,000 compounds; about 8,600 (12%) showed an effect of 50% or more. The sample as a whole holds a higher share of strong results than the screen did.

system: Plasmodium berghei; test: Screen against P. berghei liver stage (PbLuc), transformed with Luciferase, at 10uM; assay type: functional, HepG2; details: tested at 10 uM

Compound | INHIBITION
O=C(N[C@@H]1CN[C@@H]2CCCO[C@@H]21)c1cscn1 | 11.4%
O=C(CCC1CCCC1)N1CCC(c2ncc3c(n2)CCNC3)CC1 | 73.4%
Cc1nc(C)n(CC2CN(CC(=O)Nc3cccnc3)CCO2)n1 (stereo not given) | -13.2%
Cc1nc(CN(C)C2CCN(Cc3ccc(C(N)=O)cc3)C2)no1 (stereo not given) | -27.8%
COc1ccccc1C(=O)NC[C@H]1COCc2nc3c(C)cccc3n21 | 50.2%
Cc1cc(C)c(CNC(=O)NCCNc2ccccn2)c(=O)[nH]1 | 46.1%
CCN(CC)C(=O)c1nnsc1-c1ccc(Cl)cc1 | 33.9%
Cn1cnc2cc(C(=O)N3CCN(CCO)[C@@H]4CS(=O)(=O)C[C@@H]43)ccc21 | 73.6%
Cc1ccc(CN2Cc3c(cnn3C)C(COCC3CC3)C2)s1 (stereo not given) | 65.6%
COc1ccc(CN(C)CC2(O)CCNC2)cc1 (stereo not given) | 20.85%
CC(C)c1cc(C(=O)NCC2CCCN(c3ncccn3)C2)n(C)n1 (stereo not given) | 70%
COc1cc(-c2cc(-c3ccn(C)c3)nc(N)c2C#N)cc(OC)c1O | 71.2%
CSc1nnc(CC2CCN(C(=O)COc3cccnc3)CC2)n1C | 73%
Cn1cc(C2CCCN2C(=O)c2cnc(-c3ccccn3)s2)cn1 (stereo not given) | -59.7%
c1cnc(N2CCC(OCC3CCCCO3)CC2)nc1 (stereo not given) | 31.1%
CCN(CC)C(=O)Cn1cc(C(=O)NCCc2nc(C)c(C)s2)nn1 | 39%
Cc1ccnc(C2CN(c3ccnc(C)n3)C2)n1 | 28.6%
O=C(NC1CCCCC1)N1CCc2onc(COc3cccnc3)c2C1 | 40.4%
CCC(=O)Nc1ccccc1Sc1nc(Br)nn1C | 3.31%
Cc1c(CN2CCCC(C(=O)c3ccccc3)C2)cc(C#N)n1C (stereo not given) | 7.97%
Cc1nc(CC(=O)N2CCCCC2Cn2cccn2)cs1 (stereo not given) | 7.08%
COc1cccc(Cc2nnc(SCCS(C)(=O)=O)o2)c1 | 49.1%
O=C(NCC1CC1)c1cc2c(s1)CCN2C(=O)c1ccc(F)cc1 | 4.57%
O=C(C[C@@H]1COC[C@H]2CN(C(=O)c3cccnc3)C[C@@H]12)N1CCCC1 | -19.5%

Compound | INHIBITION
COc1cccc(CNC(=O)C(C)n2ccnc2C(C)C)c1OC (stereo not given) | 62.1%
Cc1cc(NC(=O)Cn2ccc(-c3ccc4c(c3)OCO4)n2)n(C)n1 | 13.8%
Cc1ccc(C)c(OCCC(=O)N2CCCN(CC(N)=O)CC2)c1 | -79.3%
NC(=O)c1csc(N2C[C@@H](CN3CCOCC3)[C@@H](CO)C2)n1 | 20.645%
CCn1cc(Cl)c(C(=O)NCCCO)n1 | 20.1%
CCN(Cc1ccco1)C(C)c1nc(C(C)(C)C)no1 (stereo not given) | 2.9%
CC(Cn1cncn1)NCCN1CCc2ccccc2C1 (stereo not given) | 45.1%
CCn1cc(CN2CCCN(C(=O)c3ccc(C#N)cc3)CC2)cn1 | 25.6%
Cc1nc2ccc(C(=O)N(CCC#N)CCC#N)cc2nc1C | -37.4%
CC(C)NC(=O)CC(C)NCc1cc(Cl)ccc1F (stereo not given) | 27.6%
CN(CCCOc1ccccc1)Cc1nccn1C | 20.5%
Cc1cccc(C(C(=O)NC(C)(C)CN2CCOCC2)N(C)C)c1 (stereo not given) | -17.8%
CN1CCOC(CNCc2coc(-c3ccccc3Cl)n2)C1 (stereo not given) | 16.8%
O=C(COCc1ccco1)Nc1cc(C(F)(F)F)c[nH]c1=O | 19.6%
Fc1cnccc1CN1CCCC2(CCN(c3ncccn3)CC2)C1 | 30.3%
O=C(c1ccncc1)N1CC[C@@H]2CN(C3CCOCC3)CCO[C@@H]2C1 | 23.1%
O=C(C1CC1)N1C[C@H]2CCCN(S(=O)(=O)c3ccc4c(c3)CCC4)[C@H]2C1 | 58.8%
OCCOCCNCC1(c2ccc(F)cc2)CCOC1 (stereo not given) | 31.6%
CCOC(=O)N(C)C1CCN(Cc2cnc3ccccn23)CC1 | 8.12%
N#Cc1c(Cl)nsc1NCc1ccc(N2CCSCC2)cc1 | 59.5%
O=C1CCC2(CCC(NC3CCOC3)CC2)N1Cc1ccncc1 (stereo not given) | 3.81%
COc1cc(CNCCn2ccnc2)cc2c1OCO2 | 17.4%
CCn1c(CN2CCN(C(=O)C3CCC3)CC2)nc2c(F)cccc21 | 18.04%
CCN(CC)[C@@H]1CN(C(=O)c2ccc(C#N)cc2)[C@@H]2CCCO[C@H]12 | 73.6%

Compound | INHIBITION
CC(C)=CCN1C[C@@H]2CC[C@H]1CN(Cc1coc(C)n1)C2 | 55%
COc1ccccc1OC1CCN(C(=O)c2cnc(C)s2)CC1 | 12.7%
Cc1cccc(C2CCCN2C(=O)CCS(C)(=O)=O)c1C (stereo not given) | -8.84%
CCC(COC)NC(=O)N1CCC(n2ccc(C(F)(F)F)n2)CC1 (stereo not given) | -15.1%
CN1CCN(C(=O)[C@@H]2CC[C@@H]3[C@@H](CCN3c3ncccn3)O2)CC1 | 34.6%
CC(=O)N1CCC(Cc2cncc(-c3c(C)n[nH]c3C)n2)C1 (stereo not given) | 28%
O=C1COc2ccc(C(=O)N3CCCC(n4ccnc4)C3)cc2N1 (stereo not given) | -12.2%
CCCN(CCOC)C(=O)c1cc(Cn2c(C)nc3ccccc32)[nH]n1 | 65.7%
Cc1cc(C)c(CNC(=O)NCC2Cc3ccccc32)c(=O)[nH]1 (stereo not given) | 0.342%
CCc1noc(C(C)N(C)CC(=O)Nc2ccccc2Cl)n1 (stereo not given) | 21.7%
Cc1ccc(N2CCCC(NCc3cccs3)C2)nn1 (stereo not given) | -19.4%
O=C(N1CCCCC1)N1CCCC(c2ncncc2-c2ccncc2)C1 (stereo not given) | 17.1%
COc1ccc(Oc2cc(CN)ccn2)cc1 | 62.4%
CCNC(=O)CCC(=O)N1CCC(Oc2cc(C)ccc2C)CC1 | 14.9%
COc1ccc([C@@H]2CN(C(=O)c3cscn3)C[C@H]2C(=O)O)cc1 | -9.32%
CCN1CCC(NC(=O)CN2CCCC2Cn2nc(C)nc2C)CC1 (stereo not given) | 31.2%
Cc1ncsc1C(=O)N1CCCC(c2cc(C(F)F)n3ncnc3n2)C1 (stereo not given) | 5.11%
CC(C)NC(=O)N1CCc2ncnc(-c3ccncc3)c2CC1 | -7.24%
CC(C)N(C)S(=O)(=O)N(Cc1cccs1)Cc1cccs1 | 14.6%
Cc1nnc(N2C[C@H](C(=O)NCC3CC3)[C@@H]3CCO[C@@H]3C2)s1 | -19.7%
CS(=O)(=O)N1CCC(C(=O)NC(Cc2ccsc2)c2nccs2)CC1 (stereo not given) | 38.1%
CCn1cc(Br)c(C(=O)NCc2ccccc2)n1 | 17%
